Test results taken from PubChem BioAssay.
Calls of active or inactive are those of the source.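 How the source made its calls, unless noted: active means inhibition above 20% together with a positive visual image hit; inconclusive means visual image hit but inhibition not above 20%; inactive means no visual image hit.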

Experiments:
[1] = inhibitors of TNFa-induced NFkB p65 translocation, primary screen, imaging, HUVEC, MLSMR starter and 10KST1 sets (AID 438); details: HUVEC TNFa-induced p65 nuclear translocation; cell count: measured here: nuclei count (cytotoxicity indicator), at 2.08 µM; inhibition: at 2 µM, stronger effect = higher value, 0% TNFa-plus-vehicle, 100% no-TNFa wells;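 further: compound added about 3h40 before a 20 min TNFalpha stimulation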;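 on inhibition: signal is the nuclear over cytoplasmic p65 intensity ratio per well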
[2] = reduction of polyQ htt aggregates in cells – imaging, exon1htt(103Q)mCFP cells, high-content imaging, primary screen (AID 483;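 active means visual image review flags a hit and inhibition of aggregation exceeds 20%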;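 further: compound exposure lasted 3 days before fixation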;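 on nuclei count: percent of the per-plate median nuclei count of sample wells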); details: exon1htt(103Q)mCFP cell line, aggregate imaging, at 2 µM; inhibition of aggregation: stronger effect = higher value; nuclei count: measured here: cell count, toxicity
[3] = endothelial E-selectin expression blockers – imaging, HUVEC, immunofluorescence, MLSMR starter and 10KST1 sets, primary screen (AID 487;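 active means visually confirmed hit in the image check and inhibition above 20%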;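 on inhibition: signal is fraction of cell area covered by stained E-selectin grains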;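 on nuclei count: 100% = median nuclei count of all wells on the same plate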); details: HUVEC TNFalpha-induced E-selectin immunofluorescence imaging, at 2 µM; inhibition: stronger effect = higher value; nuclei count: measured here: cell number, toxicity
[4] = molecular target: Voltage-gated potassium channel subunit beta-2 (Rattus norvegicus) (UniProt P62483); test: inhibitors of rat Kvbeta2 reductase activity – biochemical, NADPH fluorescence, primary screen (AID 622;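 active means fluorescence slope higher than the sample average by over 3 SD, cut at about -0.22 in these data, passing the limit was not always enough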;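 further: slope of raw intensity against log time taken from 70 to 1610 s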); details: recombinant KvBeta, 4-cyanobenzaldehyde reduction, at 10 µM, stronger effect = higher value
Chain of Voltage-gated potassium channel subunit beta-2 (Rattus norvegicus) (P62483 whole entry, looked up): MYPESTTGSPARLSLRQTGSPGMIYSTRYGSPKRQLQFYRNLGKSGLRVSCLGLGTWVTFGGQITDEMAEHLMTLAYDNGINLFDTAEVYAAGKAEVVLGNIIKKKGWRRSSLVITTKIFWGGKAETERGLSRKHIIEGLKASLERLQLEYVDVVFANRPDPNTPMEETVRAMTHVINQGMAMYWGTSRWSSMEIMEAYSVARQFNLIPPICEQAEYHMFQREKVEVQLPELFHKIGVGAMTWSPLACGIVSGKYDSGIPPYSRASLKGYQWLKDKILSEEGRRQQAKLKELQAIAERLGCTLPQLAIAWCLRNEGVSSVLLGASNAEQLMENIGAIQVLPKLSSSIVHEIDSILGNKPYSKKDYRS

[5] = molecular target: Voltage-gated potassium channel subunit beta-2 (Rattus norvegicus) (UniProt P62483); test: enhancers of rat Kvbeta2 NADPH turnover – biochemical, NADPH fluorescence, primary screen (AID 623;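 active means NADPH fluorescence slope more negative than the mean of all samples by about 3 SD, 99.7% confidence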;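 further: fluorescence intensity change per second fitted from 20 to 320 s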); details: Recombinant KvBeta, NADPH fluorescence decrease slope, 10 min; at 10 µM; stronger effect = lower value
[6] = molecular target: Alpha-2C adrenergic receptor (Homo sapiens) (UniProt P18825); test: compounds altering alpha2C-coupled GIRK flux – cell-based, HEK293 alpha2C/GIRK1/2, thallium flux, primary screen (AID 624;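 active means fluorescence slope after compound addition differing from the mean of all screened samples at 99.7% confidence, in either direction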;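 further: slope of fluorescence ratio to pre-addition baseline per second over 15 to 24 s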); details: thallium flux BTC fluorescence, at 10 µM, actives lie on both sides
Chain of Alpha-2C adrenergic receptor (Homo sapiens) (P18825 whole entry, looked up): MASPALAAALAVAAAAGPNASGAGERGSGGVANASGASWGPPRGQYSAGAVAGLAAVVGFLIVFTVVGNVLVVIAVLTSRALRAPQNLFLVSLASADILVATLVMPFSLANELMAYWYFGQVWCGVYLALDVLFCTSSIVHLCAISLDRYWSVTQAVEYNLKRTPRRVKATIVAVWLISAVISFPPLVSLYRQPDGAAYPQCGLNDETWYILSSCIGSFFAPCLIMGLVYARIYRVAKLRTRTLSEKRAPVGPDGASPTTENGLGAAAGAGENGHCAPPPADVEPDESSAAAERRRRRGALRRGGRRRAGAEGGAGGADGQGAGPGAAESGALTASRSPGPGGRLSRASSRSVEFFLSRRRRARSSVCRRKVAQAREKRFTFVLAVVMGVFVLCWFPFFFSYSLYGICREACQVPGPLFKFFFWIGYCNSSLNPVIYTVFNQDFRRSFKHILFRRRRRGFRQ

[7] = blockers of RIG-like receptor reporter activation – cell-based, Sendai virus stimulus, luciferase, 10K MLSCN set, TLR/RLR signaling modifier project, primary screen (AID 602276;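 active means inhibition at or above 50% at 10 µM; inactive means inhibition below 50%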;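 further: firefly luciferase from ISG56 promoter only with Renilla not read in this screen; 0% = Sendai virus plus DMSO and 100% = medium plus DMSO without virus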); details: HEK293 RL24 IRF3 luciferase reporter, at 10 µM, stronger effect = higher value
[8] = TLR3 IRF3 reporter activation blockers – cell-based, poly I:C stimulus, luciferase, 10K MLSCN set, primary screen (AID 602277;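 active means inhibition of the reporter signal at or above 50%; inactive means inhibition below 50%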); details: HEK293-TLR3 RL24 IRF3 luciferase reporter, at 10 µM, stronger effect = higher value

SMILES | cell count [1] | inhibition [1] | inhibition of aggregation [2] | nuclei count [2] [%] | inhibition [3] | nuclei count [3] [%] | fluorescence slope [4] | NADPH fluorescence slope [5] | slope [6] | inhibition [7] | inhibition [8]
O=C(OCC#CCSc1nnc(-c2ccncc2)o1)c1cccs1 | 513 | 5.2% (inactive) | -4.1% (inactive) | 104 | -19.4% (inactive) | 102 | -0.426 (inactive) | -2e-05 (inactive) | 0.00642 (inactive) | 1.96% (inactive) | 24.8% (inactive)
CC(C)OC(=O)CSc1nnc(-c2cccnc2)n1Cc1ccccc1 | 706 | -16.4% (inactive) | 8.1% (inactive) | 88.7 | 5.1% (inactive) | 98.8 | -0.356 (inactive) | -4.8e-05 (inactive) | 0.00509 (inactive) | 8.88% (inactive) | 10.9% (inactive)
CCOC(=O)CSC1=C(C#N)C(c2ccc(Cl)cc2)C(C(=O)OC)C(=O)N1 (stereo not drawn) | 495 | 4.4% (inactive) | -24.6% (inactive) | 40.5 | -80% (inactive) | 95.7 | -0.394 (inactive) | -5.6e-05 (inactive) | 0.00371 (inactive) | 7.95% (inactive) | 25.3% (inactive)
CC(=O)N1CCc2c(sc(NC(=O)c3ccc(S(=O)(=O)N(C)C)cc3)c2C#N)C1 | 660 | -0.8% (inactive) | 18.5% (inactive) | 87.4 | 7.9% (inactive) | 93 | -0.52 (inactive) | -3.5e-05 (inactive) | 0.0064 (inactive) | -4.77% (inactive) | 22.6% (inactive)
CCOc1ccc(N(CC(=O)NC2CCCC(C)C2C)S(=O)(=O)c2c(C)noc2C)cc1 (stereo not drawn) | 872 | 4% (inactive) | 20.7% (inactive) | 131 | -33.2% (inactive) | 111 | -0.612 (inactive) | 7.5e-06 (inactive) | 0.00653 (inactive) | 1.67% (inactive) | 38.3% (inactive)
O=C(NCC1COc2ccccc2O1)c1ccc(NC(=O)c2ccco2)cc1 (stereo not drawn) | 752 | -3.6% (inactive) | 22.7% (inactive) | 106 | -120% (inactive) | 120 | -0.435 (inactive) | -2.6e-05 (inactive) | 0.00329 (inactive) | 7.34% (inactive) | 20% (inactive)
COCCNC(=O)c1ccc(CS(=O)(=O)c2ccc(OC)cc2)o1 | 636 | 4.1% (inactive) | -4.8% (inactive) | 96.8 | 5.3% (inactive) | 124 | -0.583 (inactive) | -5.4e-05 (inactive) | 0.00675 (inactive) | 9.76% (inactive) | 25.7% (inactive)
Cc1ccc(-c2nnc(SCC(=O)N3CC(C)CC(C)C3)o2)cc1C (stereo not drawn) | 557 | -1.6% (inactive) | 1.6% (inactive) | 32.1 | -32.7% (inactive) | 120 | -0.527 (inactive) | -4.3e-05 (inactive) | 0.00676 (inactive) | -0.246% (inactive) | 9.23% (inactive)
O=C(Nc1ccc2c(c1)OCCO2)c1cnc2n(c1=O)CCS2 | 550 | -2.3% (inactive) | 9.3% (inactive) | 78.2 | -8.2% (inactive) | 98.4 | -0.57 (inactive) | -5.8e-06 (inactive) | 0.00627 (inactive) | -79.9% (inactive) | -177% (inactive)
COc1ccc(NC(=O)c2oc3ccc(S(=O)(=O)N4CCC5(CC4)OCCO5)cc3c2C)cc1 | 209 | -4.4% (inactive) | 10% (inactive) | 83.1 | -77.8% (inactive) | 121 | -0.447 (inactive) | 4.2e-05 (inactive) | 0.00642 (inactive) | 3.21% (inactive) | 10.5% (inactive)
COC(=O)C1=C(N)OC2=C(C(=O)CCC2)C1c1cccs1 (stereo not drawn) | 491 | 3.2% (inactive) | 27.3% (inactive) | 52 | 44.1% (inactive) | 103 | -0.49 (inactive) | -3.8e-05 (inactive) | 0.00743 (inactive) | 2.58% (inactive) | 21.7% (inactive)
CC(C)CCSc1nc2c(c(=O)[nH]c(=O)n2C)n1CCCc1ccccc1 | 618 | -5.9% (inactive) | 26.4% (inactive) | 103 | -34.8% (inactive) | 120 | -0.414 (inactive) | -4.8e-05 (inactive) | 0.00519 (inactive) | 10.3% (inactive) | 29.8% (inactive)
O=C(Nc1ccc(S(=O)(=O)N2CCCCCC2)cc1)c1ccco1 | 355 | 1.5% (inactive) | 12.9% (inactive) | 105 | -32.3% (inactive) | 126 | -0.434 (inactive) | -6.7e-05 (inactive) | 0.00521 (inactive) | -8.22% (inactive) | -19.4% (inactive)
O=C(CCn1c(=O)c2ccccc2n(CC(=O)NCCC2=CCCCC2)c1=O)NCc1ccco1 | 596 | -10.9% (inactive) | 25.7% (inactive) | 102 | -9.8% (inactive) | 82 | -0.558 (inactive) | -3e-05 (inactive) | 0.00599 (inactive) | -4.87% (inactive) | 10.3% (inactive)
CC(=O)NC(C)C(=O)OCC(=O)Nc1ccc(Br)cc1 (stereo not drawn) | 436 | 6.9% (inactive) | 5.5% (inactive) | 112 | -23.8% (inactive) | 116 | -0.246 (inactive) | -5.1e-06 (inactive) | 0.00449 (inactive) | 20% (inactive) | 13.9% (inactive)
C=CCSc1nc2c(c(=O)[nH]c(=O)n2C)n1CC | 570 | -3% (inactive) | 6.3% (inactive) | 36.2 | -48% (inactive) | 96.3 | -0.499 (inactive) | -2.4e-05 (inactive) | 0.00669 (inactive) | -5.1% (inactive) | 22.4% (inactive)
CCC(=O)Nc1cc(C)c(NC(=O)C23CC4CC(CC(C4)C2)C3)cn1 | 391 | 5.2% (inactive) | 1% (inactive) | 98.8 | -11.3% (inactive) | 102 | -0.479 (inactive) | -3.3e-05 (inactive) | 0.00598 (inactive) | 1.14% (inactive) | 18.1% (inactive)
CCOC(=O)c1cc(-c2ccco2)nc2c1c(C)nn2CCC#N | 590 | -10.8% (inactive) | -3.4% (inactive) | 103 | -15.3% (inactive) | 146 | -0.214 (active) | 2.1e-05 (inactive) | 0.00625 (inactive) | -22.4% (inactive) | -3.59% (inactive)
CCOc1ccc(NCCC(=O)c2ccc3c(c2)OCO3)cc1 | 624 | -5.4% (inactive) | 29.9% (inactive) | 96.9 | 0% (inactive) | 103 | -0.326 (inactive) | 8.4e-06 (inactive) | 0.00304 (inactive) | 2.87% (inactive) | 12.5% (inactive)
O=C1CN(C(=O)COC(=O)C23CC4CC(CC(O)(C4)C2)C3)c2ccccc2N1 | 649 | 1.4% (inactive) | 8% (inactive) | 106 | -44.5% (inactive) | 102 | -0.597 (inactive) | -3.1e-05 (inactive) | 0.00543 (inactive) | 8.83% (inactive) | 27.8% (inactive)
O=C(CCn1c(=O)oc2ccccc21)NCCN1CCOCC1 | 653 | -15.1% (inactive) | 2.6% (inactive) | 110 | -9.1% (inactive) | 99.8 | -0.58 (inactive) | -5.4e-05 (inactive) | 0.00667 (inactive) | -16.3% (inactive) | -13% (inactive)
CCOc1ccccc1N(C(=O)c1ccco1)C(C(=O)NC1CCCC1)c1cccnc1 (stereo not drawn) | 634 | -9.3% (inactive) | 12.2% (inactive) | 79.6 | 10% (inactive) | 116 | -0.563 (inactive) | 2.3e-05 (inactive) | 0.00563 (inactive) | -2.81% (inactive) | 13.5% (inactive)
O=S(=O)(c1ccc(F)cc1)N1CCC(N2CCCC2)CC1 | 621 | 12.4% (inactive) | 5.9% (inactive) | 107 | 12.6% (inactive) | 107 | -0.537 (inactive) | -4.2e-05 (inactive) | 0.00636 (inactive) | 6.84% (inactive) | 45.9% (inactive)
CC1=C(C(=O)N2CCOCC2)C(c2ccsc2)C2=C(CCCC2=O)N1 (stereo not drawn) | 326 | -25.2% (inactive) | 2.7% (inactive) | 99.6 | -11.7% (inactive) | 110 | -0.408 (inactive) | -4.5e-05 (inactive) | 0.00554 (inactive) | 19.4% (inactive) | 20.8% (inactive)
O=C(c1ccc(Br)o1)N(Cc1ccccc1)c1ccccn1 | 386 | -5.9% (inactive) | 13.3% (inactive) | 102 | 5.4% (inactive) | 107 | -0.43 (inactive) | 5.2e-05 (inactive) | 0.00529 (inactive) | 5.65% (inactive) | -0.317% (inactive)
C=CCc1ccccc1OCC(O)CN1CCN(Cc2ccc3c(c2)OCO3)CC1 (stereo not drawn) | 321 | 4.5% (inactive) | -3.4% (inactive) | 91.2 | -2% (inactive) | 91.6 | -0.457 (inactive) | 1.5e-05 (inactive) | 0.0057 (inactive) | 10.6% (inactive) | 1.32% (inactive)
Cc1ccc2nc(NC(=O)Cn3cc4c(n3)CCCCC4)sc2c1 | 899 | 0.5% (inactive) | 4% (inactive) | 100 | -44.1% (inactive) | 123 | -0.581 (inactive) | -1.2e-05 (inactive) | 0.00613 (inactive) | -7.98% (inactive) | -11.8% (inactive)
COc1cc2c(cc1OC)C(c1ccccc1O)N(C1CC(=O)N(c3ccccc3)C1=O)CC2 (stereo not drawn) | 409 | -0.5% (inactive) | -10.4% (inactive) | 105 | -27.1% (inactive) | 123 | -0.411 (inactive) | -8.8e-05 (inactive) | 0.00648 (inactive) | 15.9% (inactive) | 28.7% (inactive)
